Experimental data as given in PubChem BioAssay (Tox21).
Results filed as inconclusive are left out. Activity calls are given as the source filed them. Unless noted, calls come from the whole dose curve; as a rule, active = well fitted curve in the direction sought with a large enough effect in the repeat runs; inconclusive = weak or mixed curves; inactive = no such curve, though single readings can be large; an effect the other way counts as inactive or inconclusive.

Assays:
[1] = qHTS assay to identify small molecule agonists of the vitamin D receptor (VDR) signaling pathway - cell viability counter screen (AID 743224); note: series mostly up to about 63 µM; % is set by controls: 0 for no effect and ±100 for the full control effect; nearly all actives have a fitted effect of over 50% in size
In short: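 Luminescence from CellTiter-Glo, read after 30 min at room temperature, reports viability of VDR-bla cells treated with compounds for 16 h at 37C in the wells used for the beta-lactamase FRET read.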

[2] = qHTS assay to identify small molecule antagonists of the vitamin D receptor (VDR) signaling pathway - cell viability counter screen (AID 743225); note: % is set by controls: 0 for no effect and ±100 for the full control effect; nearly all actives have a fitted effect of over 50% in size
In short: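 Read-out: CellTiter-Glo luminescence measured 30 min after reagent addition at room temperature. Cells were VDR-bla HEK 293T exposed 16 h at 37C, 5% CO2, to compound with 3 nM final calcitriol agonist.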

[3] = qHTS assay to identify small molecule agonists of the NFkB signaling pathway (AID 1159509; active = well fitted curve in the direction sought with a large enough effect in the signal ratio in the repeat runs, not every such curve was filed as active; the % refers to the signal ratio; note: series mostly up to about 61 µM; % is set by controls: 0 for no effect and ±100 for the full control effect)
In short: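 NFkB-bla ME-180 cells with a beta-lactamase reporter under an NF-kB response element were plated overnight, treated with compounds in DMSO for 5 hr at 37 C, then loaded with FRET substrate for 1.5 hr at room temperature.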

[4] = qHTS assay to identify small molecule agonists of the NFkB signaling pathway - cell viability counter screen (AID 1159515; calls by dose curve; note: series mostly up to about 61 µM; % is set by controls: 0 for no effect and ±100 for the full control effect; nearly all actives have a fitted effect of over 55% in size)
In short: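 Luminescence from CellTiter-Glo (30 min, room temperature) gives viability, measured in the same wells as the beta-lactamase reporter read. Cells were NFkB-bla ME-180, 2,000 per well, treated 5 hr with compounds.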

[5] = qHTS assay to identify small molecule agonists of the endoplasmic reticulum stress response signaling pathway (AID 1159516; active = well fitted activation curve with a large enough effect in the signal ratio in the repeat runs, not every such curve was filed as active; the % refers to the signal ratio; note: % is set by controls: 0 for no effect and ±100 for the full control effect)
In short: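 Read-out is beta-lactamase cleavage of a FRET substrate (405 nm excitation; 460 and 530 nm emissions) in ESRE-bla HeLa cells after a 5 hr compound exposure at 37 C. Substrate incubation ran 2 hr at room temperature.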

[6] = qHTS assay to identify small molecule agonists of the endoplasmic reticulum stress response signaling pathway - cell viability counter screen (AID 1159517; calls by dose curve;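 note: HeLa cells carrying an ER stress response element beta-lactamase reporter; series mostly up to about 61 µM; % is set by controls: 0 for no effect and ±100 for the full control effect; nearly all actives have a fitted effect of over 50% in size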)
In short: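 Cells, HeLa ESRE-bla; density, 1,500/well; dosing, 5 hr at 37 C, 5% CO2; readout, CellTiter-Glo luminescence after 30 min RT.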

[7] = qHTS assay to identify small molecule antagonists of the retinoid-related orphan receptor gamma (ROR-gamma) signaling pathway - cell viability counter screen (AID 1159520); note: nearly all actives have a fitted effect of over 50% in size; note: potency is the fitted concentration of half-maximal effect
In short: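 Cytotoxicity was read from cellular ATP (CellTiter-Glo luminescence) after 16 hr at 37 C with 1 uM doxycycline induction. The inducer was added 2 hr after compound transfer to Tet-on ROR gamma CHO cells.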

[8] = target: Nuclear receptor ROR-gamma (Homo sapiens) (UniProt P51449); assay: qHTS assay to identify small molecule antagonists of the retinoid-related orphan receptor gamma (ROR-gamma) signaling pathway (AID 1159521; note: nearly all actives have a fitted effect of over 50% in size; note: potency is the fitted concentration of half-maximal effect)
In short: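 CHO Tet-on RORγ, RORE-luc reporter. Cpd 2 h pre-incubation, then dox hyclate 1 uM final, 16 h, 37 C/5% CO2. ONE-Glo luminescence; decrease = antagonist.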

[9] = qHTS assay to identify small molecule agonists of the AP-1 signaling pathway - cell viability counter screen (AID 1159525; calls by dose curve; note: nearly all actives have a fitted effect of over 55% in size)
In short: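 Luminescent ATP readout (Cell Titer Glo, 30 min RT), normalised to DMSO and tetra n-octyl ammonium bromide controls. Cells were ME-180 AP-1-bla in 0.5% dialyzed FBS Opti-MEM, with a 5 h, 37 °C compound exposure.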

[10] = qHTS assay to identify small molecule agonists of the RXR signaling pathway - cell viability counter screen (AID 1159529)
In short: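 HEK 293T RXRa-bla cells, 2% CS-FBS; 5 h settle; cpd 16 h 37 C, 5% CO2; CellTiter-Glo 30 min RT, luminescence. Tetraoctyl ammonium bromide as positive control.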

[11] = qHTS assay to identify small molecule agonists of the retinoic acid receptor (RAR) signaling pathway (AID 1159553); note: potency is the fitted concentration of half-maximal effect
In short: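 Luminescence from a RARE-driven luciferase reporter in C3RL4 cells served as the read-out, measured after 30 min with detection reagent at room temperature. Compounds in DMSO were applied for 6 hr at 37 C following overnight seeding.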

[12] = qHTS assay to identify small molecule agonists of the AP-1 signaling pathway (AID 1159526; calls by dose curve; note: % is set by controls: 0 for no effect and ±100 for the full control effect)
[13] = qHTS assay to identify small molecule antagonists of the retinoid acid receptor (RAR) signaling pathway - cell viability counter screen (AID 1159551); note: % is set by controls: 0 for no effect and ±100 for the full control effect; nearly all actives have a fitted effect of over 35% in size
In short: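 Luminescent ATP quantitation (CellTiter-Glo) gave cell viability in C3RL4 cells exposed to test chemicals for 6 h at 37 C alongside 1 uM final retinol.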

[14] = qHTS assay to identify small molecule antagonists of the estrogen related receptor (ERR) signaling pathway from Tox21 library - cell viability counter screen (AID 1224834); note: % is set by controls: 0 for no effect and ±100 for the full control effect; nearly all actives have a fitted effect of over 30% in size
In short: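 Fluorescence from CellTiter-Fluor gives the viability read-out, taken 30 min after reagent addition. Before that, ERR cells seeded 6 h earlier were incubated with compounds for 17.5 h at 37 C.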

[15] = qHTS assay to identify small molecule antagonists of the retinoic acid receptor (RAR) signaling pathway (AID 1159552)
In short: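 Cells of the C3RL4 line were seeded, incubated overnight, then dosed with compounds in DMSO followed immediately by retinol (1 uM final). Six hours later luciferase detection reagent went in; signal was measured after 30 min at RT.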

[16] = target: Retinoic acid receptor RXR-alpha (Homo sapiens) (UniProt P19793); assay: qHTS assay to identify small molecule agonists of the RXR signaling pathway (AID 1159527; calls by dose curve; note: nearly all actives have a fitted effect of over 35% in size; note: potency is the fitted concentration of half-maximal effect)
Retinoic acid receptor RXR-alpha (Homo sapiens), sequence (P19793 whole entry, looked up): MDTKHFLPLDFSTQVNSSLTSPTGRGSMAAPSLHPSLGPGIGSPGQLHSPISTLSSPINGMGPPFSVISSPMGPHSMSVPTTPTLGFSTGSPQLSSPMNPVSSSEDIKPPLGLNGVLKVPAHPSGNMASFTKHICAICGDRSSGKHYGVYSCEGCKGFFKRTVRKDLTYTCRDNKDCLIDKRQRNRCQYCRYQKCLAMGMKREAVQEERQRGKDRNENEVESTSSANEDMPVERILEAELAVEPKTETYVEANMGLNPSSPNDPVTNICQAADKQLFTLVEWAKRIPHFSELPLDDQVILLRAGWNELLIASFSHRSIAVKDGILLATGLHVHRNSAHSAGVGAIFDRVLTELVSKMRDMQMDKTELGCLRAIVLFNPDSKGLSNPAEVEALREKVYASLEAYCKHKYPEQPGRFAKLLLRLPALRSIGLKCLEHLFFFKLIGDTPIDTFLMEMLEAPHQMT
In short: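 Read-out: beta-lactamase FRET ratio (405 nm excitation, 460 and 530 nm emission) after 2 hr substrate loading at room temperature. Cells were RXR-alpha-UAS-bla HEK 293T treated with compounds for 16 hr in 2% charcoal-stripped FBS medium.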

[17] = qHTS assay to identify small molecule antagonists of the estrogen related receptor (ERR) signaling pathway - cell viability counter screen (AID 1224818);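 note: series mostly up to about 46 µM; viability measured after 17.5 h of compound exposure; % is set by controls: 0 for no effect and ±100 for the full control effect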
In short: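 Multiplexed counter screen to separate cytotoxic compounds from true ERR modulators. ERR cells received DMSO-dissolved compounds after a 6 h pre-incubation, were exposed 17.5 h at 37 C, then assayed with CellTiter-Fluor fluorescence.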

[18] = tested on: estrogen-related receptor alpha (ERRalpha) with PGC-1alpha coactivator, human; assay: qHTS assay to identify small molecule antagonists of the estrogen related receptor signaling pathway with the pleiotropic PPARgamma coactivator (PGC) (AID 1224821; calls by dose curve)
In short: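 Cells engineered for PGC/ERR signalling (line from NTP) were plated 6 h at 37 C/5% CO2, then exposed to DMSO-dissolved compound for 18 h at 37 C. Luciferase activity was read by One-Glo luminescence after 30 min at room temperature.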

[19] = qHTS assay to identify small molecule antagonists of the estrogen related receptor signaling pathway with the pleiotropic PPARgamma coactivator (PGC) cell viability counter screen (AID 1224822)
In short: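 Cells: PGC/ERR, 2,000/well, 1536-well format. Pre-incubation 6 h, 37 C/5% CO2. Compound exposure 17.5 h, 37 C. Detection: CellTiter-Fluor, 30 min, fluorescence.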

[20] = qHTS assay to identify small molecule agonists of the estrogen related receptor signaling pathway with the pleiotropic PPARgamma coactivator (PGC) (AID 1224823); note: % is set by controls: 0 for no effect and ±100 for the full control effect
In short: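 PGC/ERR reporter cells were seeded, rested 6 h at 37 C/5% CO2, then exposed to compounds in DMSO by pin transfer for 18 h at 37 C. Luciferase activity was read as luminescence after One-Glo reagent and 30 min at room temperature.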

CCc1cc2cc(OC)c(OC)cc2c(Cc2ccccc2)n1
inactive: Potency [1] | Potency [2] | outcome [3] | outcome [4] | outcome [5] | outcome [6] | Potency [7] | Potency [8] | outcome [9] | Potency [10] | Potency [11]

O=Cc1ccc(F)c(Br)c1
inactive: Potency [2] | outcome [3] | outcome [4] | outcome [5] | outcome [6] | Potency [7] | Potency [8] | Potency [12] | Potency [10] | outcome [13] | Potency [14]

CCCCCCCOC(=O)CCC
inactive: Potency [1] | outcome [3] | outcome [4] | outcome [5] | outcome [6] | Potency [7] | Potency [8] | Potency [12] | Potency [10] | outcome [13] | Potency [15] | Potency [11] | Potency [14]

Cc1nc(-c2ccccn2)ncc1C(=O)Nn1cc(C)c2cc(F)ccc21
inactive: Potency [2] | outcome [3] | outcome [4] | outcome [5] | outcome [6] | Potency [7] | Potency [8] | outcome [9] | outcome [13] | Potency [15]

NS(=O)(=O)c1cc(-c2nn[nH]n2)c(NCc2cccs2)cc1Cl
inactive: Potency [1] | Potency [2] | outcome [3] | outcome [4] | outcome [5] | outcome [6] | Potency [7] | Potency [8] | Potency [12] | Potency [16] | Potency [10] | outcome [13] | Potency [11]

O=C(O)[C@@H](O)[C@H](O)[C@H](O)[C@@H](O)C(=O)O
inactive: Potency [1] | Potency [2] | outcome [3] | outcome [4] | outcome [5] | outcome [6] | Potency [7] | Potency [8] | Potency [12] | Potency [16] | outcome [13] | Potency [14]

CCCCNC(=S)NCCCC
inactive: Potency [2] | outcome [3] | outcome [4] | outcome [5] | outcome [6] | Potency [7] | Potency [8] | outcome [9] | Potency [10] | outcome [13] | Potency [15]

CCOc1ccccc1N
inactive: Potency [2] | outcome [3] | outcome [4] | outcome [5] | outcome [6] | Potency [7] | outcome [9] | Potency [10] | outcome [13] | Potency [15] | Potency [11]
active: Potency [8] 54.1 µM

CC(Oc1c(Cl)cccc1Cl)C1=NCCN1 (centres undefined)
inactive: Potency [1] | Potency [2] | outcome [3] | outcome [4] | outcome [5] | outcome [6] | Potency [7] | Potency [8] | outcome [9] | Potency [16] | Potency [10] | outcome [13]

CCCCCOc1ccc(C2SC(=O)NC2=O)cc1OCC (centres undefined)
active: Potency [16] 5.35 µM | Potency [11] 21.1 µM
inactive: outcome [3] | outcome [4] | outcome [5] | outcome [6] | Potency [7] | Potency [8] | Potency [12] | outcome [13] | Potency [15] | Potency [14]

COc1ccc2nc(NC(=O)Nc3ccccc3)sc2c1
inactive: Potency [1] | Potency [2] | outcome [3] | outcome [4] | outcome [5] | outcome [6] | Potency [7] | Potency [8] | outcome [9] | outcome [13]

CC(C)OC(C)C
inactive: Potency [1] | Potency [2] | outcome [3] | outcome [4] | outcome [5] | outcome [6] | Potency [7] | Potency [8] | Potency [12] | Potency [16] | Potency [10] | outcome [13] | Potency [15] | Potency [11] | Potency [14]

CCCC1CCC(=O)O1 (centres undefined)
inactive: Potency [1] | Potency [2] | outcome [3] | outcome [4] | outcome [5] | outcome [6] | Potency [7] | Potency [8] | Potency [12] | Potency [10] | outcome [13] | Potency [14]

CCCc1c2oc(C(=O)O)cc(=O)c2cc2c(=O)cc(C(=O)O)n(CC)c12
inactive: Potency [1] | Potency [2] | outcome [3] | outcome [4] | outcome [5] | outcome [6] | Potency [7] | Potency [8] | outcome [9] | Potency [16] | outcome [13] | Potency [15] | Potency [14]

Cc1ccccc1C(=O)Nc1ccc(C(=O)N2CCCC(O)c3cc(Cl)ccc32)c(C)c1 (centres undefined)
inactive: Potency [2] | outcome [3] | outcome [4] | outcome [5] | outcome [6] | Potency [7] | Potency [8] | outcome [9] | Potency [10] | outcome [13] | Potency [11]

CCCN(CCC)C(=O)C(CCC(=O)O)NC(=O)c1ccccc1 (centres undefined)
inactive: Potency [1] | Potency [2] | outcome [3] | outcome [4] | outcome [5] | outcome [6] | Potency [7] | Potency [8] | Potency [12] | Potency [16] | outcome [13] | Potency [15] | Potency [11] | outcome [17] | outcome [18] | outcome [19] | outcome [20] | Potency [14]

CN(C)CCOc1ccccc1Cc1ccccc1
inactive: Potency [2] | outcome [3] | outcome [4] | outcome [5] | outcome [6] | Potency [7] | Potency [8] | outcome [9] | outcome [13] | Potency [15] | Potency [11] | Potency [14]

CC1(C)O[C@@H]2C[C@H]3[C@@H]4CCC5=CC(=O)CC[C@]5(C)[C@@]4(F)[C@@H](O)C[C@]3(C)[C@]2(C(=O)CCl)O1
inactive: outcome [3] | outcome [4] | outcome [5] | outcome [6] | Potency [7] | outcome [9] | outcome [13] | Potency [11] | Potency [14]
active: Potency [8] 13.3 µM

NC(Cc1ccc(F)cc1)C(=O)O (centres undefined)
inactive: activity change, negative = cytotoxicity [1] 0.52% [at 5.95 µM] | viability change, negative = cytotoxic [2] 2.79% [at 6.95 µM] | activation [3] -1.04% [at 6.95 µM] | activity, negative = cytotoxic [4] -7.23% [at 6.95 µM] | activation [5] -3.08% [at 6.95 µM] | activity change, negative = cytotoxicity [6] 0.188% [at 6.95 µM] | activity, negative = cytotoxicity [7] 9.21% [at 8.39 µM] | activity change, negative = inhibition [8] -13.5% [at 8.39 µM] | viability change, negative = cytotoxic [9] -5.13% [at 6.97 µM] | activation [16] 12.3% [at 6.98 µM] | activity change, negative = cytotoxicity [10] 2.52% [at 6.97 µM] | activity change, negative = cytotoxicity [13] 2.5% [at 8.39 µM] | viability change, negative = cytotoxic [14] 0.439% [at 8.39 µM]

CN(CCCN1c2ccccc2CCc2ccccc21)CC(=O)c1ccc(Cl)cc1
inactive: Potency [1] | Potency [2] | outcome [3] | outcome [4] | outcome [5] | outcome [6] | Potency [8] | outcome [9] | outcome [13] | Potency [15] | Potency [14]
active: Potency [7] 29.8 µM

CC(C)=CCCC(C)CCOC=O (centres undefined)
inactive: Potency [2] | outcome [3] | outcome [4] | outcome [5] | outcome [6] | Potency [7] | Potency [8] | outcome [9] | outcome [13] | Potency [15] | Potency [14]
